Test results published in PubChem BioAssay AID1159580 (chemical genetic matrix, 2015).
Several values for one entry are separate records, joined by “and”; a condition that tells them apart may be missing. Equal entries are not always repeated. Out of some 5,500 compounds screened, about 2,000 (36%) were called active. Inconclusive results (about 18%) are left out. Cut-off read from the data, not from the text of the source: active = normalized growth mostly below about 0.91 (no sharp cut-off); inconclusive = no clear call, values can overlap the other calls; inactive = mostly above about 0.92. Some of the results follow.

Experiment: chemical genetic growth profiling, strain panel (AID 1159580);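 note: tested at 20 µM; growth read once vehicle control cultures reached saturation at 30 °C; 1 = growth at the plate median or of vehicle wells; lower values mean less growth of the strain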
Settings: S. cerevisiae deletion strains, growth OD

Measured: normalized growth

O=C(O)CCCCCCCC(=O)O
inactive: locus YAL013W, strain DEP1, active compounds read low 0.991 | locus YAL021C, strain ccr4, active compounds read low 1.02 | locus YAL026C, strain drs2, active compounds read low 1.04 | locus YAL030W, strain snc1, active compounds read low 1.02 | locus YAL040C, strain CLN3, active compounds read low 1.01 | locus YBL061C, strain skt5, active compounds read low 1.01 | locus YBR009C, strain hhf1, active compounds read low 1.01 | locus YBR021W, strain FUR4, active compounds read low 0.999 | locus YBR023C, strain chs3, active compounds read low 1.01 | locus YBR171W, strain sec66, active compounds read low 1.03 | locus YBR229C, strain ROT2, active compounds read low 0.956 | locus YBR231C, strain swc5, active compounds read low 1.01 | locus YBR279W, strain paf1, active compounds read low 0.991 | locus YCL011C, strain gbp2, active compounds read low 1.02 | locus YCL016C, strain dcc1, active compounds read low 1.03 | locus YCL029C, strain bik1, active compounds read low 0.969 | locus YCL069W, strain vba3, active compounds read low 1.02 | locus YCR088W, strain abp1, active compounds read low 1.02 | locus YDL005C, strain med2, active compounds read low 0.986 | locus YDL035C, strain GPR1, active compounds read low 0.994 | locus YDL040C, strain nat1, active compounds read low 0.999 | locus YDL074C, strain BRE1, active compounds read low 0.982 | locus YDL101C, strain DUN1, active compounds read low 0.981 | locus YDL134C, strain PPH21, active compounds read low 0.96 | locus YDL185W, strain tfp1, active compounds read low 0.982 | locus YDL192W, strain arf1, active compounds read low 0.984 | locus YDR001C, strain nth1, active compounds read low 1.03 | locus YDR069C, strain doa4, active compounds read low 1 | locus YDR101C, strain arx1, active compounds read low 0.991 | locus YDR137W, strain rgp1, active compounds read low 0.99 | locus YDR150W, strain NUM1, active compounds read low 0.974 | locus YDR159W, strain sac3, active compounds read low 0.997 | locus YDR162C, strain NBP2, active compounds read low 0.994 | locus YDR195W, strain ref2 0.997 | locus YDR297W, strain sur2, active compounds read low 0.996 | locus YDR318W, strain mcm21, active compounds read low 0.981 | locus YDR334W, strain swr1, active compounds read low 1 | locus YDR335W, strain msn5, active compounds read low 1 | locus YDR363W, strain ESC2, active compounds read low 0.994 | locus YDR388W, active compounds read low 0.98 | locus YDR392W, strain spt3, active compounds read low 1.04 | locus YDR502C, strain sam2, active compounds read low 0.986 | locus YEL003W, strain gim4, active compounds read low 1.02 | locus YEL037C, strain rad23, active compounds read low 1 | locus YEL061C, strain CIN8 (second series), active compounds read low 1.03 | locus YEL061C, strain CIN8, active compounds read low 0.989 | locus YER002W, strain NOP16, active compounds read low 1.01 | locus YER015W, strain faa2, active compounds read low 1 | locus YER016W, strain bim1, active compounds read low 1.02 | locus YER110C, active compounds read low 0.971 | locus YER111C, strain swi4, active compounds read low 1.01 | locus YER155C, strain BEM2 (second series), active compounds read low 1.07 | locus YER155C, strain BEM2, active compounds read low 1 | locus YER167W, strain BCK2, active compounds read low 1.02 | locus YFR010W, strain ubp6, active compounds read low 1.01 | locus YGL078C, strain dbp3, active compounds read low 0.983 | locus YGL086W, strain mad1, active compounds read low 1 | locus YGL167C, strain pmr1, active compounds read low 1.02 | locus YGL173C, strain kem1, active compounds read low 1.02 | locus YGL227W, strain vid30, active compounds read low 1.02 | locus YGL240W, strain doc1, active compounds read low 1.01 | locus YGL248W, strain PDE1, active compounds read low 0.992 | locus YGL253W, strain hxk2, active compounds read low 1.02 | locus YGR078C, strain PAC10, active compounds read low 0.99 and 1.01 | locus YGR135W, strain pre9, active compounds read low 0.988 | locus YGR229C, strain SMI1, active compounds read low 1 and 0.991 | locus YGR252W, strain gcn5, active compounds read low 0.961 | locus YHR013C, strain ard1, active compounds read low 1.04 | locus YHR027C, strain rpn1, active compounds read low 1 | locus YHR030C, strain SLT2, active compounds read low 0.993 and 0.979 | locus YHR079C, strain IRE1 (second series), active compounds read low 0.988 | locus YHR079C, strain IRE1, active compounds read low 0.982 | locus YHR094C, strain hxt1, active compounds read low 0.995 | locus YHR129C, strain ARP1, active compounds read low 0.96 | locus YHR142W, strain chs7, active compounds read low 1.05 | locus YHR200W, strain rpn10, active compounds read low 0.991 | locus YIL066C, strain RNR3, active compounds read low 0.976 | locus YIL073C, strain SPO22, active compounds read low 0.952 | locus YIL125W, strain kgd1, active compounds read low 0.999 | locus YIR030C, strain dcg1, active compounds read low 0.986 | locus YJL092W, strain hpr5, active compounds read low 1.03 | locus YJL095W, strain BCK1 (second series), active compounds read low 1.01 | locus YJL095W, strain BCK1, active compounds read low 1.03 and 0.992 | locus YJL115W, strain asf1, active compounds read low 1.01 | locus YJL129C, strain trk1, active compounds read low 1.01 | locus YJL134W, strain LCB3, active compounds read low 0.991 | locus YJL154C, strain vps35, active compounds read low 1.03 | locus YJL164C, strain tpk1, active compounds read low 1.03 | locus YJL166W, strain qcr8, active compounds read low 1.02 | locus YJL168C, strain set2, active compounds read low 0.99 | locus YJL187C, strain SWE1 (second series), active compounds read low 0.976 | locus YJR043C, strain POL32, active compounds read low 0.994 | locus YJR066W, strain TOR1, active compounds read low 0.965 | locus YJR075W, strain HOC1, active compounds read low 0.985 and 0.983
